Screens from PubChem.
An excerpt weighted towards active compounds, which were near 4.8% of everything screened.
hcDAF12 agonist – H. contortus DAF-12 activation, primary screen | HEK293 hcDAF-12 lit1-tk-luc reporter, luminescence; 0% DMSO, 100% Δ7-dafachronic acid | activation, % at 6.8 µM | 370,000 tested, 1.4% active | AID 652067;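 active means activation above the mean of all tested compounds plus 3 SD, cut at about 5.5% in these data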;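 further: 100% = response to 3 µM Δ7-dafachronic acid high control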
DAX1 inh-1 – NR0B1 (DAX1) inhibition. AID 504766. 340,000 tested, 0.99% active. inhibition, % at 6.75 µM. P51843. HEK293 Gal4-DAX1 luciferase reporter, luminescence;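 active means inhibition above the mean over all tested compounds plus 3 SD, cut at about 4.2% in these data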;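 further: 0% = DAX1-transfected cells with DMSO and 100% = empty-vector control cells with DMSO; inhibition shows as a rise in luminescence from relieved DAX1 repression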
Target sequence (P51843 207-470 limits assumed): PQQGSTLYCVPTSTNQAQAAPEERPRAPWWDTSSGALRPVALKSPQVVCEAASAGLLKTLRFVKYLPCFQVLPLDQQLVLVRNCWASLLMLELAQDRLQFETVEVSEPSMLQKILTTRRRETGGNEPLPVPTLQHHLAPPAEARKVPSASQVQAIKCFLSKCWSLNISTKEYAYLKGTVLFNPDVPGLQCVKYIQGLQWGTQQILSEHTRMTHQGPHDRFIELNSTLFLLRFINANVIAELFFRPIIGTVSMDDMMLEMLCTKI
hgDAF12 agonist – activates the H. glycines DAF-12 receptor ligand-binding domain | AID 687014 | HEK293 GAL4-hgDAF12 UAS-luciferase reporter, agonist luminescence; normalized to butyrate control | activation, % at 6.8 µM | 370,000 tested, 1.8% active;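 active means activation above a cutoff set at the mean of all screened compounds plus 3 SD, cut at about 10% in these data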;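 further: 0% = DMSO wells and 100% = sodium butyrate wells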
ssDAF-12 act – activators of S. stercoralis DAF-12 nuclear receptor | 370,000 tested, 1% active | HEK293 ssDAF-12/GRIP1 lit1-tk-luc reporter, luminescence; % of 3 µM dafachronic acid response | AID 652126 | activation, % at 6.8 µM;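 active means activation above the mean over all tested compounds plus 3 SD, cut at about 0.9% in these data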;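 further: 0% = DMSO-only wells and 100% = 3 µM delta7-dafachronic acid wells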
DAX1 inh-2 – DAX1 (NR0B1) inhibition, primary screen | AID 652010 | HEK293T StAR-luciferase reporter, SF-1/DAX-1 repression relief | inhibition, % at 6.8 µM | 370,000 tested, 1.1% active;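 active means inhibition above the mean over all tested compounds plus 3 SD, cut at about 3.6% in these data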;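 further: 0% = DAX-1 cells with DMSO and 100% = cells lacking DAX-1 with DMSO; higher inhibition means more luminescence from relief of DAX-1 repression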
SMARCA2 act – increases SMARCA2 function in MMTV reporter cells. activation, % at 9.1 µM. 370,000 tested, 1% active. MG213 cells, MMTV-luciferase reporter, dexamethasone, overnight. AID 652017; in the data active means activation above about 7.8%;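 further: 0% = vehicle wells and 100% = reference activator wells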
* = called active by the depositor; / = no result shown.

SMILES | hcDAF12 agonist | DAX1 inh-1 | hgDAF12 agonist | ssDAF-12 act | DAX1 inh-2 | SMARCA2 act
Cc1c(C#N)c(O)n(CCO)c(=O)c1N=Nc1ccccc1 | -1.4 | 4.4* | -4.5 | -1.5 | -0.6 | 0.9
O=C(NC1=NCCS1)c1cccc(NC(=O)c2ccco2)c1 | 3.6 | -0.6 | 0.1 | -0.6 | -0.1 | -1.9
Cc1ccc(C=Nn2c(-c3n[nH]c4c3CCC4)n[nH]c2=S)s1 | -3.9 | / | -2.6 | -1.2 | -0.1 | -1.6
COCCCNC(=O)CSc1nnc(-c2ccncc2)n1-c1ccc(OC)cc1 | -1.6 | / | 1.1 | -1.7 | -0.1 | -2.3
Cn1c(NCc2cccs2)nc2ccccc21 | 6.1* | 1.7 | 8.0 | 1.7* | 1.2 | 0.1
COc1ccc(Cl)cc1C(=O)Nc1ccc(NC(C)=O)cc1 | -0.5 | 0.8 | -0.1 | -1.4 | 0.8 | 5.7
COc1ccc(CNCC#Cc2ccccc2)c(OC)c1 | 0.6 | / | 3.6 | 0.3 | 0.2 | -2.1
CCC(=O)N1c2ccccc2-c2nnc(SC)nc2OC1c1ccc(OC)c(OC)c1 (stereo not given) | -2.4 | -1.1 | -1.4 | -0.6 | 0.7 | 2.5
COc1ccc(C(=O)COC(=O)c2cc(=O)[nH]c3ccccc23)c(OC)c1 | 2.6 | 0.4 | 5.1 | 1.0* | 3.6 | 1.5
O=C(CCc1nnc2n(Cc3ccccc3)c(=O)c3ccccc3n12)NCCCN1CCCCC1 | -0.5 | -0.1 | 2.2 | -1.3 | 0.3 | 3.3
CC1CCc2sc(C(=O)NCc3ccc(F)cc3)cc2C1 (stereo not given) | 0.5 | 0.4 | 1.4 | -1.3 | 0.0 | 0.8
COc1cccc2c1OCC(C(=O)Nc1nccs1)=C2 | 3.5 | 2.6 | 12.9* | -0.2 | 1.5 | 3.7
O=C(NNC(=O)c1ccc([N+](=O)[O-])cc1Cl)c1ccncc1 | 2.8 | 1.1 | 3.1 | 1.0* | 0.6 | -1.3
C#CCNC(=O)C[C@H]1C[C@@]2(C(=O)OC)C(=C[C@H](C3CCCC3)O[C@@H]2C)N(Cc2ccccc2)C1=O | -0.8 | / | 1.1 | -1.2 | -0.9 | -3.7
NCCCn1c(C(=O)c2cc(Cl)c(N)c(Cl)c2)c2ccc(C(F)(F)F)cc2[n+]1[O-] | 6.5* | 2.2 | 0.6 | 0.5 | 0.0 | 1.2
CCc1nnc(NC(=O)c2ccc(OC)cc2)s1 | 2.4 | 2.4 | 10.7* | -0.7 | 2.5 | 7.7
CCCCN(C(=O)c1ccc(S(=O)(=O)N(C)c2ccccc2)cc1)c1c(N)n(CCC)c(=O)[nH]c1=O | 0.2 | 0.8 | 0.9 | -1.0 | 4.4* | -0.2
CN(C)CCCNc1ncnc2c1cnn2-c1ccccc1 | / | 0.7 | / | / | / | /
N=c1oc2ccc(Cl)cc2cc1C(=O)NC1CCCCCC1 | 3.7 | 0.6 | 0.4 | 0.0 | 0.4 | -1.3
Nc1ccc(S(=O)(=O)Nc2cnc3ccccc3n2)cc1 | -2.6 | -0.7 | 3.8 | -1.2 | 0.7 | -4.6
CC(=O)c1ccc(NC(=O)Nc2cccc3ccccc23)cc1 | -0.5 | 0.9 | 4.3 | -0.3 | 3.7* | 6.2
O=[N+]([O-])c1ccc(NCc2ccccc2)nc1 | 5.3 | 0.9 | 6.0 | -0.2 | 0.1 | -0.2
Cc1ccc(CSc2nc3c(c(=O)[nH]2)CCC3)cc1 | 1.7 | 0.6 | -2.3 | -1.1 | 0.5 | 1.7
Cc1ccc(SCc2cc(=O)[nH]c(Nc3nc(C)c4ccccc4n3)n2)cc1 | 6.1* | 0.4 | -1.1 | 0.0 | -0.1 | -1.0
CCc1ccc(C(=O)NNC(=O)CCc2nc3ccccc3c(=O)[nH]2)cc1 | -0.7 | 0.9 | 0.6 | 0.2 | 3.6* | 0.2
COc1cc(NC(=O)C/C(C)=N/NC(=O)c2cccc(O)c2)c(OC)cc1Cl | 6.1* | 2.5 | 12.1* | -0.2 | 1.1 | 3.4
Cn1c2ccccc2c2cc(C(=O)N3CCN(CCO)CC3)sc21 | 2.6 | 5.4* | 0.6 | 0.8 | 0.4 | -0.5
O=C(NNC(=O)c1ccncc1)Nc1ccc(N=Nc2ccccc2)cc1 | 5.0 | -0.1 | 10.5* | 0.7 | 2.0 | -1.6
